From PubChem BioAssay
Mtb bLac sens: beta-lactam sensitization of Mtb H37Rv, H37Rv. M. tuberculosis H37Rv growth with meropenem, percent inhibition. actives 0.27% (n = 330,000). inhibition, % at 25 µM; call rule not given here;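 note: growth measured after seven days incubation then overnight dye step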
GDH-TPI counter-1: GDH-TPI coupling enzyme inhibitors, primary screen, artefact control for M. tuberculosis FBA inhibitor project, biochemical, absorbance, full deck | GDH-TPI coupled enzyme counterscreen, NADH absorbance | inhibition, % at 4.8 µM | actives 1.2% (n = 360,000); in the data active = inhibition above about 30%
Rv3671c inh: Rv3671c serine protease inhibitors, primary screen, biochemical, fluorescence polarization, M. tuberculosis H37Rv; inhibition, % at 5.96 µM; P9WHR9; AID 2606, 2010; actives 0.048% (n = 320,000); in the data active = inhibition above about 38%;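 note: extracellular domain of Rv3671c used as enzyme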
UGM FP inh: M. tuberculosis UGM enzyme inhibitors, primary screen, biochemical, fluorescence polarization, single point; inhibition, % at 10 µM; actives 0.06% (n = 320,000); purified UGM, fluorescence polarization probe displacement; UDP-galactopyranose mutase (Mycobacterium tuberculosis (strain ATCC 25618 / H37Rv)), …; in the data active = inhibition above about 10%, passing the limit was not always enough
Target sequence (P9WIQ1 whole entry, looked up): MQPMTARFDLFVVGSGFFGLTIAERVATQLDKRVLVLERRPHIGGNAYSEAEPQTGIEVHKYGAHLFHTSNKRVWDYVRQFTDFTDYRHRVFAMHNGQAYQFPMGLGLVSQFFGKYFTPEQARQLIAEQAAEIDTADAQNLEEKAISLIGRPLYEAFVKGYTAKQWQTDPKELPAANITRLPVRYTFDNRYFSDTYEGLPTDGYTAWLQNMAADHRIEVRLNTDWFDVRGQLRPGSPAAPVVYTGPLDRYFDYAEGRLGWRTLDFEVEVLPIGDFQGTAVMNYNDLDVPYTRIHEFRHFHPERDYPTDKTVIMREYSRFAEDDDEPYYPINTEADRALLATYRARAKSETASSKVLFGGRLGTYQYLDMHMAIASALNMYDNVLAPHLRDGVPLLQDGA
RecA splice inh: Mtb RecA intein splicing inhibitors, primary screen, biochemical, fluorescence, HTS; Protein RecA (Mycobacterium tuberculosis (strain ATCC 25618 / H37Rv)), P9WHJ3; cell-free RecA intein splicing; inhibition, % (concentration not given with the values); actives 0.75% (n = 290,000); AID 2221, 2009; in the data active = inhibition above about 30%
Mtb FBA inh: Mtb FBA enzyme inhibitors, primary screen, biochemical, fluorescence, strain H37Rv. purified M. tuberculosis FBA, fluorescence read-out. inhibition, % at 1 µM. Fructose-bisphosphate aldolase (Mycobacterium tuberculosis (strain ATCC 25618 / H37Rv)), …. actives 2.3% (n = 360,000)
Mtb FBA confirm: M. tuberculosis aldolase blockers, biochemical, fluorescence, strain H37Rv, confirmation; shares compounds with Mtb FBA inh; purified M. tuberculosis FBA, fluorescence read-out; inhibition, % at 1 µM; actives 78% (n = 5,600); AID 651616, 2012
GDH-TPI counter-2: GDH-TPI coupling enzyme inhibitors, artefact control for M. tuberculosis FBA inhibitor project, biochemical, fluorescence, high throughput; shares compounds with Mtb FBA inh; GDH-TPI coupled enzyme counterscreen; inhibition, % at 1 µM; actives 81% (n = 5,600); AID 652141, 2013; in the data active = inhibition above about 10%
Large screens that a line does not name were inactive (follow-up assays come after a bar, where shown). Only some compounds are listed: those with a hit (about 4% of all), similar ones and a draw of the others. Cut-off read from the data, not from the text of the source, unless noted: active = inhibition above about 27%; inactive = the rest.

O=C1c2ccccc2NC(c2ccc(-c3ccc(C(F)(F)F)cc3)o2)N1O (configuration not stated)	none (no result: RecA splice inh)
COc1cc(/C=N/NC(=O)c2ccoc2C)cc(OC)c1OC	none
c1coc(-c2cnc3ccccc3n2)c1	Mtb FBA inh 105.8 (no result: Mtb bLac sens, Rv3671c inh, UGM FP inh, RecA splice inh) | Mtb FBA confirm 68.8 | GDH-TPI counter-2 46.0
CCOc1ccc2oc(C(=O)O)c(C)c2c1	none
COC(=O)c1ccc(-c2nc3ccc(C)cc3o2)cc1	Mtb FBA inh 31.6 (no result: RecA splice inh) | Mtb FBA confirm 147.2 | GDH-TPI counter-2 123.6
C=C1C[C@@]23CCC4[C@@](C)(CCC[C@@]4(C)C(=O)OC)C2CC[C@]1(OC(C)=O)C3 (some centres not stated)	none (no result: RecA splice inh)
CCNC(=O)N1Cc2ccccc2-n2nncc2C1	none (no result: Mtb bLac sens, Rv3671c inh, UGM FP inh, RecA splice inh)
CCOC(=O)C(CCCCCOc1ccc([N+](=O)[O-])cc1)C(=O)OCC	none
CC(C(=O)Nc1ccc(Cl)cc1)N(C)Cc1cccs1 (configuration not stated)	none
COc1ccc(N2CCN(C(=O)c3sc4ncn(CC(=O)N5CCCCC5C)c(=O)c4c3C)CC2)cc1 (configuration not stated)	none
Cc1cc(NC(=O)COC(=O)CNC(=O)c2cccs2)c([N+](=O)[O-])cc1C	none
Cc1cc(C=O)c(C)n1-c1ccc(N2CCOCC2)cc1	Mtb FBA inh 54 | Mtb FBA confirm active | GDH-TPI counter-2 active
Nc1ccccc1C(=O)NCCN1CCNC1=O	Mtb FBA inh 92.6 | Mtb FBA confirm 89.9 | GDH-TPI counter-2 76.9
Cn1c(SCC(N)=O)nnc1-c1ccc(S(=O)(=O)N2CCCC2)cc1	none
C=CS(=O)(=O)c1sc(Cl)c(N2CCOCC2)c1[N+](=O)[O-]	none (no result: Mtb bLac sens, Rv3671c inh, UGM FP inh)
Cc1ccc(-c2nc3c(=O)n(C)c4ccccc4c3o2)cc1	Mtb FBA inh 35 | Mtb FBA confirm inactive | GDH-TPI counter-2 inactive
Cc1ccc(/C=C/C(=O)N2CCN(c3ccc(F)cc3)CC2)o1	Mtb FBA inh 57.6 | Mtb FBA confirm 37.7 | GDH-TPI counter-2 36.2
COc1ccc(-c2cc(C(F)(F)F)n3nc(C(=O)NCCN4CCOCC4)cc3n2)cc1	Mtb FBA inh 39.2 | Mtb FBA confirm inactive | GDH-TPI counter-2 inactive
Cn1c2ccccc2c(=O)c2ccc(NCc3ccc4c(c3)OCO4)cc21	Mtb FBA inh 88 (no result: Mtb bLac sens, Rv3671c inh, UGM FP inh, RecA splice inh) | Mtb FBA confirm 175 | GDH-TPI counter-2 110
CCOc1cc2c(C#N)c(N3CCNCC3)nc(N)c2c(N)n1	Mtb FBA inh 40 | Mtb FBA confirm 151 | GDH-TPI counter-2 125
O=C1NC(c2cccc3ccccc23)Nc2ccccc21 (configuration not stated)	Mtb FBA inh 29.3 (no result: Mtb bLac sens, Rv3671c inh, UGM FP inh, RecA splice inh) | Mtb FBA confirm 37.1 | GDH-TPI counter-2 32.1
COc1cccc(C=Nc2ccccc2C(=O)Nc2nccs2)c1OC	Mtb FBA inh 68.4 | Mtb FBA confirm 156.1 | GDH-TPI counter-2 125.9
COc1cc(/C=C2\SC(=S)NC2=O)ccc1OS(=O)(=O)c1ccccc1	none (no result: GDH-TPI counter-1, Mtb FBA inh)
CC(=O)N(c1ccccc1)c1nc(C)cc(C)c1C#N	none
CCOC(=O)C(C)Sc1nnc(Cc2cc(=O)[nH]c(=O)[nH]2)n1-c1cccc(OC)c1 (configuration not stated)	none (no result: RecA splice inh)
Cc1ccc(Cn2c(CCNc3nc(-c4ccc(Cl)c([N+](=O)[O-])c4)cs3)nc3cc(Cl)c(Cl)cc32)cc1	none
O=C(Nc1ccc(Br)cc1Br)c1cccc2c1C(=O)N(C1CCCCC1)C2	none
Cc1ccc(CN2CCC(n3nccc3NC(=O)CCOc3ccccc3)CC2)cc1C	none
Cc1ccc(S(=O)(=O)N2CCN(C(=O)COC(=O)CNC(=O)c3ccccc3)CC2)c(C)c1	none
c1ccc(-c2oc3ncnc(NCCCN4CCOCC4)c3c2-c2ccccc2)cc1	Mtb FBA inh 48 | Mtb FBA confirm inactive | GDH-TPI counter-2 inactive
Cc1ccc(C(O)P(=O)(Oc2ccccc2)Oc2ccccc2)cc1 (configuration not stated)	none
CCOc1ncccc1C(=O)OCC(=O)Nc1ccc(-c2nc3ccc(C)cc3s2)cc1	Mtb FBA inh 34 | Mtb FBA confirm 33 | GDH-TPI counter-2 23
Cc1cc(C)n(C(=O)C(C(=O)c2ccccc2)C(C)C)n1 (configuration not stated)	none
CC1=CC(c2ccccc2)n2nc(N3C(=O)CCC3=O)nc2N1 (configuration not stated)	Mtb FBA inh 104 | Mtb FBA confirm 74 | GDH-TPI counter-2 41
COc1ccccc1C1CN(c2ccc(F)cc2F)N=C1c1cccs1 (configuration not stated)	Mtb FBA inh 83 | Mtb FBA confirm 177 | GDH-TPI counter-2 132
CCN(CC)c1ccc(C2NC(=O)c3ccccc3N2)cc1 (configuration not stated)	none (no result: Mtb bLac sens, Rv3671c inh, UGM FP inh, RecA splice inh)
COc1ccc2ccccc2c1C1NC(=O)c2ccccc2N1 (configuration not stated)	Mtb FBA inh 43.8 (no result: Mtb bLac sens, Rv3671c inh, UGM FP inh, RecA splice inh) | Mtb FBA confirm 102.0 | GDH-TPI counter-2 73.8
COc1ccc(/C=N/Nc2nc(-c3cccnc3)nc3ccccc23)cc1OC	none
Cc1cccn2c(=O)c3cc(C(=O)N4CCN(C(=O)c5ccco5)CC4)n(C)c3nc12	Mtb FBA inh 81 | Mtb FBA confirm active | GDH-TPI counter-2 active
CCOc1ccc(CO/N=C/c2c(C)[nH]c(=O)[nH]c2=O)cc1	none
CCOC(=O)c1c(C)[n+](-c2ccc(C)cc2)c(CC)c2cc(OC)c(OC)cc12	Mtb FBA inh 40.5 | Mtb FBA confirm 82.2 | GDH-TPI counter-2 56.8
Cc1cc(=O)oc2cc(OCC(O)Cn3ccnc3)ccc12 (configuration not stated)	Mtb FBA inh 43 | Mtb FBA confirm inactive | GDH-TPI counter-2 inactive
CC(C)c1cc(Cn2c3ccccc3c(=O)n2C(C)C)on1	Mtb FBA inh 102.9 (no result: Mtb bLac sens, GDH-TPI counter-1, Rv3671c inh, UGM FP inh, RecA splice inh) | Mtb FBA confirm active | GDH-TPI counter-2 active
Cc1cccc(NS(=O)(=O)Cc2ccccc2)n1	Mtb FBA inh 65.8 | Mtb FBA confirm 65.8 | GDH-TPI counter-2 54.4
CC1(C)Oc2ccc3ccc(=O)oc3c2/C(=C/NNC(N)=S)C1=O	Mtb FBA inh 28 | Mtb FBA confirm active | GDH-TPI counter-2 197
COc1ccc(C2CC(=O)C3=C(C2)Nc2ccccc2N(C(=O)C2CC2)C3c2cccnc2)cc1OC (configuration not stated)	none
Cc1ccc([C@H]2C[C@@H](O)[C@H](n3cc(COC(=O)c4ccccc4)nn3)CN2CC2CCCCC2)cc1	none (no result: Mtb bLac sens, Rv3671c inh, UGM FP inh, RecA splice inh)
